Records with an inconclusive call do not appear. Activity calls are given as the source filed them. The calls were made as follows, unless noted: active = hit-call score of the fitted dose curve at least 0.9, where 1 is the maximum; inactive = score below 0.9.
Tests used:
[1] = CCTE_Mundy_HCI_Cortical_Synap_Neur_Matur_NeuriteLength: CCTE's Synaptogenesis and Neurite Maturation Assay in rat cortical cells for Neurite Length, Mundy Lab (AID 2284214)
Method in brief: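 Rat primary cortical cultures, AraC added DIV 5, dosed DIV 7 through DIV 12 […]. Fixed, MAP2/synaptophysin immunostained with Hoechst; neurite length by high-content imaging, fitted in positive direction versus DMSO.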

[2] = CCTE_Mundy_HCI_Cortical_Synap_Neur_Matur_NeuriteSpotCountPerNeuron: CCTE's Synaptogenesis and Neurite Maturation Assay in rat cortical cells for Neurite Spot Count per Neuron Count, Mundy Lab (AID 2284215)
Method in brief: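 Read-out: neurite-associated synaptophysin puncta per neuron, imaged by high-content analysis after MAP2, synaptophysin and Hoechst staining. Rat primary cortical cultures, dosed DIV 7 through DIV 12; DMSO served as baseline.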

[3] = CCTE_Mundy_HCI_Cortical_Synap_Neur_Matur_SynapseCount: CCTE's Synaptogenesis and Neurite Maturation Assay in rat cortical cells for Synapse Count, Mundy Lab (AID 2284218)
Method in brief: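 Rat primary cortical cultures, AraC at DIV 5, chemical dosing DIV 7 to DIV 12 (288.33 h). Fixed cells stained for MAP2, synaptophysin and Hoechst; synapses per neuron counted by high-content imaging, loss of signal versus DMSO.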

[4] = CCTE_Mundy_HCI_Cortical_Synap_Neur_Matur_NeuriteCount: CCTE's Synaptogenesis and Neurite Maturation Assay in rat cortical cells for Neurite Count, Mundy Lab (AID 2284222)
Method in brief: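 Rat primary cortical cells; AraC added at DIV 5, chemicals dosed with media change at DIV 7 through DIV 12. MAP2/synaptophysin/Hoechst immunostaining, high-content imaging of neurite number; fitted relative to DMSO.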

[5] = CCTE_Mundy_HCI_Cortical_Synap_Neur_Matur_CellBodySpotCount: CCTE's Synaptogenesis and Neurite Maturation Assay in rat cortical cells for Cell Body Spot Count, Mundy Lab (AID 2284223)
Method in brief: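 Read-out: cell body-associated synaptophysin puncta per neuron, imaged after MAP2, synaptophysin and Hoechst staining. Rat cortical cells, AraC DIV 5, chemical dosing DIV 7, fixation DIV 12. Activity fitted in positive direction relative to DMSO baseline.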

[6] = CCTE_Mundy_HCI_hNP1_Pro_ResponderAvgInten: CCTE's Proliferation Assay in human neuroprogenitor cells, Mundy Lab (AID 2284224; active = hit-call score of the fitted dose curve at least 0.9, where 1 is the maximum;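 also: human neural progenitor cells hNP1 derived from WA09 embryonic stem cells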)
Method in brief: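 Human neuroprogenitors (hNP1, WA09 lineage) receive test chemical after 40 to 44 hours of attachment. A four-hour BrdU pulse begins twenty hours later, followed by fixation and high content imaging; signal is referenced to DMSO controls.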

[7] = CCTE_Mundy_HCI_Cortical_NOG_NeuronCount: CCTE's Neurite Outgrowth Assay in rat cortical cells for Neuron Count, Mundy Lab (AID 2284236; active = hit-call score of the fitted dose curve at least 0.9, where 1 is the maximum;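 also: neurons counted by imaging betaIII-tubulin and Hoechst stained cortical cells; cells exposed to compound for about 48 hours before fixation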)
Method in brief: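 Read-out: neuron number by high-content imaging of betaIII-tubulin (Alexa Fluor-488) and Hoechst-labelled rat primary cortical cells.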

[8] = CCTE_Mundy_HCI_Cortical_NOG_BPCount: CCTE's Neurite Outgrowth Assay in rat cortical cells for Branch Point Count, Mundy Lab (AID 2284237)
Method in brief: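 Measured 50.33 h after dosing, this morphology endpoint uses rat primary cortical cultures labelled for betaIII-tubulin. Branch points are quantified by high-content imaging, with DMSO as negative control and baseline.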

[9] = CCTE_Mundy_HCI_hNP1_Casp3_7: CCTE's Caspase-Glo 3/7 Assay in human neuroprogenitor cells for Apoptosis, Mundy Lab (AID 2284240)
Method in brief: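 Neuroepithelial-lineage stem cells from WA09 embryonic cells were treated with chemicals after 40–44 h of culture. Twenty-four hours later, caspase-3/7 activation was detected luminescently after a 30 min room-temperature reagent step, with DMSO as baseline.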

[10] = CCTE_Mundy_HCI_hNP1_CellTiter: CCTE's Cell Titer-Glo 2 Assay in human neuroprogenitor cells for Viability, Mundy Lab (AID 2284241; active = hit-call score of the fitted dose curve at least 0.9, where 1 is the maximum)
Method in brief: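 Measures ATP content in human neural progenitors derived from WA09 embryonic cells. Read-out at 26.5 hours after dosing, with DMSO serving as the negative control and baseline.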

[11] = CCTE_Mundy_HCI_Cortical_Synap_Neur_Matur_NeuronCount: CCTE's Synaptogenesis and Neurite Maturation Assay in rat cortical cells for Neuron Count, Mundy Lab (AID 2284242; active = hit-call score of the fitted dose curve at least 0.9, where 1 is the maximum)
Method in brief: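 Rat primary cortical cells, AraC added at DIV 5, dosed with media change from DIV 7 to DIV 12. Fixed, Hoechst-stained and immunolabelled for MAP2 and synaptophysin; neuron number counted by high-content imaging, loss fitted versus DMSO.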

[12] = IUF_NPC2c_oligodendrocyte_migration_120hr: Leibniz Research Institute for Environmental Medicine (IUF) 120-hour Neural Progenitor Cell Migration Assay for Oligodendrocyte Migration (NPC2c) (AID 2284297);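 also: O4-positive oligodendrocyte migration distance divided by radial glia migration distance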
Method in brief: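 hNPC spheres (GW 16-19 cortex), PDL/laminin, DMEM/F12 3:1 + 1% N2, 37C. Dosing day 0–5, half feed day 3, DMSO ≤0.1%. Fixed 120 h; O4 ICC + Hoechst, HCI. Readout: mean oligodendrocyte distance from sphere edge / radial glia distance.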

[13] = IUF_NPC2a_radial_glia_migration_120hr: Leibniz Research Institute for Environmental Medicine (IUF) 120-hour Neural Progenitor Cell Migration Assay for Radial Glia Migration (NPC2a) (AID 2284298)
Method in brief: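 Hoechst-stained nuclei imaged at 120 h; algorithm maps sphere core by densest nuclei, sets migration edge at density threshold, gives radial glia migration distance (um) per well vs DMSO. hNPC spheres (0.3 mm), PDL/laminin, DMEM/F12 3:1 + 1% N2.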

[14] = IUF_NPC2a_radial_glia_migration_72hr: Leibniz Research Institute for Environmental Medicine (IUF) 72-hour Neural Progenitor Cell Migration Assay for Radial Glia Migration (NPC2a) (AID 2284299)
Method in brief: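 Human fetal neural progenitor spheres (0.3 mm) plated on poly-D-lysine/laminin in N2 differentiation medium and exposed from day 0 at 7 concentrations; radial glia migration distance from sphere edge measured at 72 h on brightfield images, mean of four directions, vs DMSO.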

[15] = IUF_NPC2b_neuronal_migration_120hr: Leibniz Research Institute for Environmental Medicine (IUF) 120-hour Neural Progenitor Cell Migration Assay for Neuron Migration (NPC2b) (AID 2284300)
Method in brief: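 hNPC spheres, PDL/laminin, DMEM:F12 3:1 + 1% N2, 37C/5% CO2; 7 concentrations + solvent control (DMSO ≤0.1%), 5 d exposure, half-feed day 3. Fix 120 h, TUBB3 ICC, HCI: mean neuron migration distance ÷ glia distance.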

[16] = IUF_NPC3_neuronal_differentiation_120hr: Leibniz Research Institute for Environmental Medicine (IUF) 120-hour Neuronal Differentiation Assay (NPC3) (AID 2284301)
Method in brief: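 Primary human fetal neural progenitor spheres (GW 16-19, 0.3 mm) plated on poly-D-lysine/laminin in N2 medium, exposed from day 0 for 120 h with half-medium refresh at day 3. TUBB3+ cells as percent of Hoechst nuclei in migration area; DMSO baseline.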

[17] = IUF_NPC4_neurite_length_120hr: Leibniz Research Institute for Environmental Medicine (IUF) 120-hour Neuronal Morphology Assay for Neurite Length (NPC4) (AID 2284302)
Method in brief: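 Human fetal cortex (GW 16-19) neural progenitor spheres, 0.3 mm, were plated on poly-D-lysine/laminin in N2 differentiation medium and exposed from day 0 for 120 h, half-feeding at day 3. Mean TUBB3+ neurite length (µm) came from skeletonized images, relative to DMSO.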

[18] = IUF_NPC5_oligodendrocyte_differentiation_120hr: Leibniz Research Institute for Environmental Medicine (IUF) 120-hour Oligodendrocyte Differentiation Assay (NPC5) (AID 2284304; active = hit-call score of the fitted dose curve at least 0.9, where 1 is the maximum;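 also: primary human fetal neural progenitor spheres plated to migrate and differentiate; share of O4-positive cells among Hoechst nuclei found by CNN image analysis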)
Method in brief: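 hNPC spheres, fetal cortex GW 16-19; PDL/laminin, DMEM:F12 3:1 + 1% N2, 37C/5% CO2; 7 concentrations + solvent control, 5 d exposure, half-change day 3. Readout: %O4+ of Hoechst+ nuclei in migration area, CNN classification; DMSO baseline.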

[19] = IUF_NPC4_neurite_area_120hr: Leibniz Research Institute for Environmental Medicine (IUF) 120-hour Neuronal Morphology Assay for Neurite Area (NPC4) (AID 2284305; active = hit-call score of the fitted dose curve at least 0.9, where 1 is the maximum)
Method in brief: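 Human fetal cortex-derived neural progenitor spheres (0.3 mm, GW 16-19) plated on poly-D-lysine/laminin in N2 differentiation medium and exposed from day 0 for 120 h across 7 concentrations plus solvent control. Neurite area is mean pixel area per TUBB3-positive neuron via skeletonization, analysed relative to DMSO.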

[20] = IUF_NPC2-5_cytotoxicity_72hr: Cytotoxicity Assessment at 72 hours in the Leibniz Research Institute for Environmental Medicine (IUF) Neural Progenitor Cell Migration and Differentiation Assay for Cytotoxicity (NPC2-5) (AID 2284306; active = hit-call score of the fitted dose curve at least 0.9, where 1 is the maximum;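 also: LDH release into supernatant measured by resorufin fluorescence marking membrane damage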)
Method in brief: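 Human fetal (GW 16-19) neural progenitor spheres, 0.3 mm, plated on poly-D-lysine/laminin in N2 differentiation medium and exposed from day 0 to 7 concentrations plus solvent control (DMSO ≤0.1%). LDH-dependent resazurin-to-resorufin fluorescence in supernatant at 72 h.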

[21] = IUF_NPC2-5_cytotoxicity_120hr: Cytotoxicity Assessment at 120 hours in the Leibniz Research Institute for Environmental Medicine (IUF) Neural Progenitor Cell Migration and Differentiation Assay (NPC2-5) (AID 2284307; active = hit-call score of the fitted dose curve at least 0.9, where 1 is the maximum)
Method in brief: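 hNPC spheres on PDL/laminin, N2 medium, 37C; 7 concs + solvent control, DMSO ≤0.1%; 5-day exposure, half medium changed day 3. LDH in supernatant at 120 h, resazurin→resorufin fluorescence, gain-of-signal.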

[22] = IUF_NPC2-5_cell_number_120hr: Cell Number Assessment at 120 hours in the Leibniz Research Institute for Environmental Medicine (IUF) Neural Progenitor Cell Migration and Differentiation Assay (NPC2-5) (AID 2284308);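 also: count of Hoechst-stained nuclei in migration zone around plated human neural progenitor spheres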
Method in brief: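 Hoechst-stained nuclei within the migration area were counted by automated high content imaging after 120 h. Single hNPC spheres differentiated on poly-D-lysine/laminin in DMEM/F12 (3:1) with 1% N2, compound present throughout, DMSO ≤0.1%.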

[23] = IUF_NPC1_cytotoxicity_72hr: Cytotoxicity Assessment at 72 hours in the Leibniz Research Institute for Environmental Medicine (IUF) Neural Progenitor Cell Proliferation Assay (NPC1) (AID 2284332; active = hit-call score of the fitted dose curve at least 0.9, where 1 is the maximum;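 also: rising LDH signal means more cytotoxicity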)
Method in brief: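 Human fetal neural progenitor spheres (0.3 mm) in EGF/FGF proliferation medium, 37C, exposed 72 h without renewal. LDH release in supernatant read by resorufin fluorescence; gain of signal scored relative to dynamic range.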

[24] = CCTE_Mundy_HCI_iCellGluta_NOG_NeuronCount: CCTE's Neurite Outgrowth Assay in iCellGluta cells for Neuron Count, Mundy Lab (AID 2284340; active = hit-call score of the fitted dose curve at least 0.9, where 1 is the maximum;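 also: cells fixed about 48 h after compound addition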)
Method in brief: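 Neuron count read by automated high-content imaging of Hoechst 33342 and betaIII-tubulin/Alexa Fluor-488 labelling in human iPSC glutamatergic neurons. Activity fitted relative to DMSO.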

[25] = CCTE_Mundy_HCI_iCellGluta_NOG_NeuriteCount: CCTE's Neurite Outgrowth Assay in iCellGluta cells for Neurite Count, Mundy Lab (AID 2284342; active = hit-call score of the fitted dose curve at least 0.9, where 1 is the maximum;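 also: chemical exposure about 48 hours starting 2 hours after plating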)

Measured: outcome

CC(=O)N[C@@H](CC(=O)O)C(=O)O
inactive: all assays above
